# The campaign covered roughly 290,000 compounds. About 260 (0.09%) were called active. The sample holds actives, similar compounds and a random draw of the others, so the mix is not that of the screen. Cut-off read from the data, not from the text of the source: active = inhibition above about 50%; inactive = the rest. Entries with a potency or affinity are not part of this list.
# Molecular target: Kappa-type opioid receptor (Homo sapiens) (UniProt P41145)
# Assay: kappa opioid receptor blockers – cell-based, luminescence, uHTS (AID 1778)
# Conditions: KOR beta-arrestin recruitment, antagonist mode, stronger effect = higher value; at 10 µM unless noted
# Chain of Kappa-type opioid receptor (Homo sapiens) (P41145 whole entry, looked up): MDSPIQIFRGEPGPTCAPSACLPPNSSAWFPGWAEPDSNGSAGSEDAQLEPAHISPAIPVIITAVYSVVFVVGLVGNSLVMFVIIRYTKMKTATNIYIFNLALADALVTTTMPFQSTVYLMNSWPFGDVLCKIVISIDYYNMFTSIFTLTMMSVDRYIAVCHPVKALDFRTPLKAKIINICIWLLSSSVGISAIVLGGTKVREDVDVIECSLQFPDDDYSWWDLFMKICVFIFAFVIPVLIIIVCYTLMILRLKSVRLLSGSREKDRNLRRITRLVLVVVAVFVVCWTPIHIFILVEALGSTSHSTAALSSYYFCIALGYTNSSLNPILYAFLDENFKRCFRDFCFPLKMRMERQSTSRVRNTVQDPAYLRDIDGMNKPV
row,Structure (SMILES),inhibition
1,O=C(CC1C(=O)NCCN1Cc1ccccc1C(F)(F)F)NCCc1ccccn1 (stereo not drawn),-9.9% [at 20 µM] (inactive)
2,O=C(Nc1nc2ccc(F)cc2s1)c1cccs1,-4.2% (inactive)
3,C/C(=N/NC(=O)CNC(=O)c1ccccn1)c1ccc([N+](=O)[O-])cc1,6.2% (inactive)
4,O=C(Nc1ccccc1)c1ccc(Nc2c([N+](=O)[O-])cc([N+](=O)[O-])c3ccccc23)cc1,20.1% (inactive)
5,O=S(=O)(NCCc1ccccc1)c1ccc(-n2cnnn2)cc1,-7.2% (inactive)
6,NC(=S)c1ncc(C(F)(F)F)cc1Cl,-11.8% (inactive)
7,Cc1cccc(N=Nc2ccc(O)c3ncccc23)c1,45.9% (inactive)
8,COc1ccc(N)c2c1C(=O)c1ccccc1C2=O,20.4% (inactive)
9,COc1cc(-c2nc3ccccn3c2/N=C/c2cccc(F)c2)ccc1O,-3.3% (inactive)
10,COc1ccc(N=Nc2ccc3ccccc3c2)c(O)c1,-6.2% [at 20 µM] (inactive)
11,COC(=O)c1sccc1S(=O)(=O)Nc1ccc(Cl)cc1,23.4% (inactive)
12,CN1CCN(C2CC(=O)N(CCc3ccccc3)C2=O)CC1 (stereo not drawn),10.4% (inactive)
13,Cc1ccc2oc(Nc3nc(C)cc(C)n3)nc2c1,12.4% (inactive)
14,CN(CCCNC(=O)C1CCN(S(=O)(=O)N2CCC3(CC2)OCCO3)CC1)Cc1ccccc1,-79.2% (inactive)
15,COC(=O)c1ccc(OC(=O)c2cccnc2SC)cc1,-3.6% (inactive)
16,CC(=O)NC(Cc1cc(C)ccc1C)C(=O)N1CCN(C(=O)c2ccc([N+](=O)[O-])cc2)CC1 (stereo not drawn),-2.4% (inactive)
17,COc1ccc(CC(=O)Nc2ccc(C(C)=O)cc2)cc1,-81.9% [at 20 µM] (inactive)
18,O=c1cc(-c2ccccc2)nc(Cc2c(Cl)cccc2Cl)[nH]1,29.4% (inactive)
19,O=C1CSC(c2ccccc2Br)N1c1ccc(Cl)cn1 (stereo not drawn),2.8% (inactive)
20,COc1cc(Br)cc(-c2nc3c(c(=O)[nH]c(=O)n3Cc3ccccc3)n2C)c1O,7.6% (inactive)
21,O=C(COc1ccccc1)N1CCN=C1SCc1ccc(F)cc1,2.9% (inactive)
22,Cc1c(C(=O)Nc2ccc3c(c2)OCO3)oc2ccccc12,-1.2% (inactive)
23,COc1cccc(C(=O)Oc2cc(C)[nH]c(=O)c2[N+](=O)[O-])c1OC,6.3% (inactive)
24,Cn1cnnc1SCC(=O)Nc1ccc(OC(F)F)cc1,-3.3% (inactive)
25,CCOC(=O)c1ccc(N/N=C/c2cc(Br)cc([N+](=O)[O-])c2O)cc1,60.8% [at 20 µM] (active)

row,Structure (SMILES),inhibition
1,C/C(=N\NC(=O)c1cc2ccccc2cc1O)c1cccs1,1.2% (inactive)
2,O=C(CSc1ccc2nnc(-c3ccccn3)n2n1)NCc1ccco1,-19.3% (inactive)
3,N#CC(C#N)=C1C=CC=CN1/C(=C\c1ccccc1Cl)C(=O)c1ccccc1,26.8% (inactive)
4,Cc1ccc(CNC(=O)C2CCCN(c3nc(C)cc(C)n3)C2)cc1 (stereo not drawn),-35.8% [at 20 µM] (inactive)
5,CCOc1ccc(NC(=O)N2CC=C(n3c(=O)[nH]c4ccccc43)CC2)cc1,35.6% (inactive)
6,CC(=O)c1ccc(Nc2ccc([N+](=O)[O-])c3nonc23)cc1,37.3% [at 20 µM] (inactive)
7,Oc1ccc2ccccc2c1N=Nc1nccs1,109% (active)
8,Cc1ccnc(NC(=O)CCC(=O)N(CC(=O)NC2CCCCC2)CC2CCCO2)c1 (stereo not drawn),11% (inactive)
9,CC(C)(C)C1CCC(=NNC(=S)Nc2cccnc2)CC1 (stereo not drawn),11.2% (inactive)
10,O=[N+]([O-])c1ccc(Nc2ccccc2O)c2nonc12,10.2% [at 20 µM] (inactive)
11,O=C(c1ccc(-c2ccccc2)cc1)c1ccc([N+](=O)[O-])cc1,-69.2% (inactive)
12,N=C1C(c2nc3ccccc3s2)=C(O)CN1CCCO,5.8% (inactive)
13,Cc1nc(Cl)c(C(=O)NCc2ccccc2)c(C)c1[N+](=O)[O-],13.7% (inactive)
14,CCOC(=O)c1cc2cc(CC(=O)c3ccc(OCC)cc3O)ccc2o1,-2% (inactive)
15,O=C(c1ccccc1)c1ccc(Sc2ccc([N+](=O)[O-])cc2)cc1,10.8% (inactive)
16,CC(=O)Oc1ccc(C23CC4CC(CC(C4)C2)C3)cc1C(=O)O,-9% (inactive)
17,CC(/C=N/n1c(-c2ccc(Cl)cc2)n[nH]c1=S)=C\c1ccco1,-13.3% (inactive)
18,C/C(=C\c1ccc(F)cc1)C(=O)c1c(C)cc(C)[nH]c1=O,5.1% (inactive)
19,CCCCN1C(=O)/C(=C/C=C2\N(C)c3ccccc3C2(C)C)SC1=S,6.8% (inactive)
20,Cn1c(=O)[nH]c(=O)c2c1nc(NCCN)n2CCOc1ccccc1,-30.9% [at 20 µM] (inactive)
21,O=C(NC1(C(F)(F)F)OCCO1)c1ccc(F)cc1,-28.6% [at 20 µM] (inactive)
22,Oc1ccc(N=Nc2c(O)ccc3ccccc23)cc1,32% (inactive)
23,CN(CC(=O)NCCc1ccccc1)S(=O)(=O)c1cccc2nsnc12,-1.3% (inactive)
24,Cc1nnc(Sc2cc(NCCO)c([N+](=O)[O-])c3nonc23)s1,17.1% (inactive)
25,Nc1cc(=O)[nH]c(SCC(=O)Nc2cc([N+](=O)[O-])ccc2Cl)n1,15.1% (inactive)

row,Structure (SMILES),inhibition
1,CCOC(=O)N1CCN(S(=O)(=O)c2ccc(C(=O)N(CCCN(C)C)c3nc4ccc(Cl)cc4s3)cc2)CC1,-7.9% (inactive)
2,COc1ccc(CSc2cccc3cccnc23)cc1[N+](=O)[O-],-30.5% (inactive)
3,Cc1c(C(=O)O)[nH]c2c1C(=O)CC(c1ccccc1)C2 (stereo not drawn),-26.9% (inactive)
4,S=c1sc2c(N3CCOCC3)ncnc2n1-c1ccccc1,-30.9% (inactive)
5,C=CCNC(=S)N/N=C(\C)c1cccc(OC)c1,26.1% (inactive)
6,CC(=O)N1N=C(c2ccccc2)CC1c1cccc([N+](=O)[O-])c1 (stereo not drawn),-7% [at 20 µM] (inactive)
7,C/C(=N\Nc1nc2ccccc2[nH]1)c1ccc(Cl)s1,20.9% (inactive)
8,COc1cc(CNS(=O)(=O)c2ccc3c(c2)CC(C)N3C(=O)C2CCC2)cc(OC)c1OC (stereo not drawn),-10.7% (inactive)
9,CC1=NN(c2ccc(C)cc2)C(=O)/C1=C\C=C\c1ccccc1,-74.7% (inactive)
10,Cc1cccc(CN2CCN(C(=S)Nc3ccccc3)CC2)c1,-33.1% [at 20 µM] (inactive)
11,CCOc1ccccc1N(C(=O)c1snc(C(N)=O)c1N)C(C(=O)NC1CCCC1)c1cccs1 (stereo not drawn),-14.9% (inactive)
12,CCS(=O)(=O)c1ccc(N=Nc2ccc(O)c3ncccc23)c(OC)c1,14% (inactive)
13,O=C(COc1ccc2c(C(F)(F)F)cc(=O)oc2c1)NCc1cccs1,-40.4% (inactive)
14,COc1ccc(NC(=S)NC(NC(=O)c2cccc3ccccc23)C(Cl)(Cl)Cl)c([N+](=O)[O-])c1 (stereo not drawn),-86.5% (inactive)
15,O=C(O)CNc1nc(-c2ccccc2)c2cc([N+](=O)[O-])ccc2n1,4.1% (inactive)
16,COc1ccc(CNC2CCCc3ccccc32)cc1OC (stereo not drawn),-0.9% (inactive)
17,COc1ccc(N(CC(=O)Nc2ccc(S(=O)(=O)N3CCOCC3)cc2)S(=O)(=O)c2ccccc2)cc1,-0.6% (inactive)
18,Nc1nc2sc3c(c2c(=O)s1)CCCC3,-49.8% (inactive)
19,COc1cc2c(cc1OC)C1(CCCC1)CNC2C (stereo not drawn),7.4% (inactive)
20,O=C(c1ccc(CNS(=O)(=O)c2ccc(Br)cc2)cc1)N1CCCCCC1,-30.5% (inactive)
21,CCOC(=O)C(C(C)C)C(N)Cc1ccc(F)cc1 (stereo not drawn),-13.5% (inactive)
22,COCCN=c1scc(-c2cc(OC)c(OC)c(OC)c2)n1/N=C/c1c(C)[nH]c2ccccc12,26.6% (inactive)
23,Cc1ccc(C)c(S(=O)(=O)N2CCC3(CC2)OCCO3)c1,11.1% (inactive)
24,CC1CCN(C(=O)COc2ccc3ccccc3c2Br)CC1,-12.2% (inactive)
25,Cc1cc(C)n2nc(SCC(=O)NC3CCCCC3)nc2n1,-29.2% (inactive)

row,Structure (SMILES),inhibition
1,Cc1ccc(N=Nc2ccc3ccccc3c2O)cc1,15.6% [at 20 µM] (inactive)
2,C/C(=N\Nc1nc2ccccc2[nH]1)c1ccc(C)o1,33.8% (inactive)
3,O=C(Nc1ccc(CN2CCS(=O)(=O)CC2)cc1)c1ccccc1,0.1% (inactive)
4,COc1ccc(N(CC(=O)Nc2ccc(S(=O)(=O)N3CCOCC3)cc2)S(=O)(=O)c2ccc(F)cc2)cc1,28.3% (inactive)
5,Cc1ccc(C)n1-n1c(C)nc2scc(-c3ccccc3)c2c1=O,-3.4% (inactive)
6,C=CCNC(=S)N/N=C(\C)c1cccnc1,3.5% (inactive)
7,O=S1(=O)NC(=NCCc2ccccn2)c2ccccc21,20.9% (inactive)
8,Cc1[nH][nH]c(=O)c1C(c1c(C)[nH][nH]c1=O)c1cn(Cc2ccc(Cl)c(Cl)c2)c2ccccc12,-8.7% (inactive)
9,O=C(O)c1cccc(Nc2cc(Cl)c3nonc3c2[N+](=O)[O-])c1,4.3% (inactive)
10,CC(=O)NC1CC2CCCC(C1)N2Cc1ccc(C)cc1 (stereo not drawn),-10% (inactive)
11,COc1cc(/C=C2/N=C(C3CCCCC3)OC2=O)cc(OC)c1OC,-1.6% (inactive)
12,Cc1ccc(N=Nc2ccc(O)c3ncccc23)cc1C,60.3% (active)
13,COCc1nnc(NC(=O)CCCOc2ccccc2OC)s1,-4.2% (inactive)
14,C/C(=N\NC(=O)c1ccc(F)cc1)c1ccccn1,86.6% (active)
15,CCOC(=O)N1CCC(N2CCN(c3cc(C)ccc3C)CC2)CC1,11.6% (inactive)
16,Cc1cc(C)cc(Nc2nc3c(S(=O)(=O)c4ccccc4)nnn3c3ccccc23)c1,-17.6% (inactive)
17,Cc1c(NS(=O)(=O)c2cccs2)cccc1-c1nc2cccnc2s1,6.3% (inactive)
18,Cn1c(CNC(=O)c2ccco2)nnc1SCC(=O)c1ccccc1,0.9% (inactive)
19,O=C(N/N=C/c1ccccn1)c1ccc(NC(=O)c2cccc([N+](=O)[O-])c2)cc1,-28.7% (inactive)
20,CC(=O)c1cccc(NC(=O)COC(=O)c2ccc(S(C)(=O)=O)c([N+](=O)[O-])c2)c1,18.1% (inactive)
21,Cc1cnc(C)c(N2CCN(Cc3nc(-c4ccccc4)no3)CC2)n1,-15.2% (inactive)
22,C/C(=N\NC(=O)c1cc(-c2cccs2)nc2ccccc12)c1ccccn1,75.1% (active)
23,O=C(NC(NC(=S)Nc1cccc(Cl)c1)C(Cl)(Cl)Cl)OCc1ccccc1 (stereo not drawn),5.1% (inactive)
